Measurements published in PubChem BioAssay (NCI).
Several values for one entry are separate records, joined by “and”; a condition that tells them apart may be missing. Equal entries are not always repeated. Compounds without any hit were thinned out: in the full panel of roughly 83,000, 20% have a hit.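 48-hour exposure, single concentration, 96-well plates; percent growth endpoint where 0 means no net growth. Active: below 10.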 Activity calls are given as the source filed them.

What follows are molecules tested on MDA-MB-468 breast (assay: NCI-60 one-dose screen, 48 h (100 = growth as untreated, 0 = no growth, -100 = all killed)). Conditions: 10 µM unless noted.

Row | Compound | growth
1 | CCS(=O)(=O)N[C@@H]1O[C@H](COC(C)=O)C(OC(C)=O)[C@H](OC(C)=O)C1OC(C)=O (stereo partly specified) | 100% (inactive)
2 | CCCCC(N)(C(=O)O)C1CCCC1 (stereo unspecified) | 107% (inactive)
3 | CC1(C)N=C(N)N=C(N)N1c1cc(Cl)ccc1Cl | 53.5% (inactive)
4 | COc1ccc(/C=C/c2nc3ccccc3c(=O)n2-c2ccc(C#Cc3ccc(C(C)(C)C)cc3)cc2C)c(OC)c1 | 97.9% (inactive)
5 | O=C(O)CSCSCC(=O)O | 91.2% (inactive)
6 | COc1cc(NC(=O)c2cc(O)c(C/C=C(\C)CCC=C(C)C)c(O)c2)cc2c1O[C@]1(C)CC[C@@H](O)C(C)(C)[C@H]1C2 | 21.9% (inactive)
7 | Cc1nc2ccccc2c(N)c1-c1cc(C)c2c(C)nc3ccccc3c2n1 | -94.8% (active)
8 | COc1cc(C2=Nc3c(N)nc(N)nc3NC(c3cccc(Nc4ccnc5cc(C(F)(F)F)ccc45)c3)C2)cc(OC)c1OC (stereo unspecified) | 68.1% (inactive)
9 | CCOP(=O)(OCC)OC[C@]12CC[C@@H](C)[C@H](C)C1C1=CC[C@@H]3[C@@]4(C)CCCNC(C)(C)[C@@H]4CC[C@@]3(C)[C@]1(C)CC2 (stereo partly specified) | -51% (active)
10 | Cc1cc2nc(C(Cl)Cl)nc(-c3ccc(Cl)cc3)n2n1 | -47.3% (active)
11 | C=C(C)[C@@H]1C[C@@H]2Cc3ccc(Cl)c(C)c3N1O2 | 96.3% (inactive)
12 | CCN(CC)CCCC(C)N=c1cc(Nc2cc(=NC(C)CCCN(CC)CC)c3cc(OC)ccc3o2)oc2ccc(OC)cc12 (stereo unspecified) | -76.8% (active)
13 | CC(=O)n1nc(C(=O)OC(C)(C)c2ccccc2)c2ccccc21 | 93.3% (inactive)
14 | CCCCOc1nc2ccc(Cl)cc2cc1/C=C/C(=O)/C=C1/CC(c2cc3cc(Cl)ccc3nc2OCCCC)Nc2ccccc2N1 (stereo unspecified) | 103% (inactive)
15 | N=C(N)c1ccc(-c2ccc(-c3ccccc3)s2)cc1F | -78.4% (active)
16 | Cc1cc(O)c2c(c1)C1OC(=O)CCCCCN1C1=C2C(=O)c2cccc(OC3CC(O)C(O)C(C)O3)c2C1=O (stereo unspecified) | 58.3% (inactive)
17 | Nc1ncc(-c2ccc3ncnc(NCc4ccccc4)c3c2)cn1 | -11.7% (active)
18 | O=S(=O)(c1ccc(N/N=C\c2ccccc2)cc1)c1ccc(N/N=C/c2ccccc2)cc1 | 61% (inactive)

Row | Compound | growth
19 | O=C1c2cccc3cccc(c23)C(=O)N1CCCCCCCCCCN1C(=O)c2cccc3cccc(c23)C1=O | 112% (inactive)
20 | COc1ccc(S(=O)(=O)N2CCCCC2)cc1NC(=O)c1[nH]c(C)c2c1CCCCC2=O | -2.19% (active)
21 | COc1cc2c(cc1OC)C(Sc1ccc(C)cc1)c1c(nc(N)c(C#N)c1N)O2 (stereo unspecified) | -46.7% (active)
22 | CC(C)(C)[Si](C)(C)OC1[C@@H](COC(=O)NC(=O)CCl)O[C@@H](n2cnc3c(N)ncnc32)[C@H]1O[Si](C)(C)C(C)(C)C (stereo partly specified) | 65% (inactive)
23 | CCN(CC)CCCC(C)Nc1cnc(C(=O)Nc2cc(C)cc3cccnc23)cn1 (stereo unspecified) | 9.36% (active)
24 | CCN1C(=O)N(c2ccccc2)C2NC(=S)N(/N=C/C=C/c3ccccc3)C21 (stereo unspecified) | 5.41% (active)
25 | O=C(NC(=S)N1CC=CCC1)c1ccccc1 | 121% (inactive)
26 | NS(=O)(=O)OCC1OC(n2cnc3cncnc32)C(O)C1O (stereo unspecified) | 5.51% [0.1 µM] (active) and -18.9% [0.1 µM] (active)
27 | COc1ccc2nc(NCCCNCCO)c3sc4ccc(F)cc4c(=O)c3c2c1 | -31.6% (active)
28 | COc1ccc(C2=NN(C(=O)c3ccc(S(C)(=O)=O)cc3)C(c3ccc(OC)c(OC)c3)C2)c(OC)c1 (stereo unspecified) | 87% (inactive)
29 | Cn1c(SCC(=O)c2ccc(F)cc2)nc2ccccc2c1=O | 79.4% (inactive)
30 | Cc1cc(O)c(C(C)C)cc1N | 8.67% (active) and -40.1% (active)
31 | CN(C)c1cnccn1 | 56.1% (inactive)
32 | O=C1c2ccccc2NC(c2cn(-c3ccccc3)nc2-c2cccnc2)N1Cc1ccccc1 (stereo unspecified) | 102% (inactive)
33 | C=C1C(=O)O[C@H]2[C@H]1CC/C(COC(=O)C(=O)c1c[nH]c3ccc(OC)cc13)=C\CC[C@@]1(C)O[C@@H]21 | -67.5% (active)
34 | NNC(=O)N/N=C1\C(=O)N(c2nccs2)C(=O)C(=O)C1c1nc2ccccc2s1 (stereo unspecified) | 106% (inactive)
35 | COc1cc(Cl)cc(-c2nn(-c3cccc(NC(=O)Nc4cc(C(F)(F)F)cc(C(F)(F)F)c4)c3)cc2-c2ccncc2)c1 | -2.95% (active)
36 | ClC1=NC(Cl)C(Cl)=N/C1=N\c1ncn[nH]1 (stereo unspecified) | -61.6% (active)
